Laboratory results published in ChEMBL document CHEMBL2218924, “A broad activity screen in support of a chemogenomic map for kinase signalling research and drug discovery” (Biochem J, 2013).

Experiments:
[1] = target: T1, cGMP-dependent protein kinase 1 (Homo sapiens) (UniProt Q13976); settings: at 1 µM
T1 sequence (whole entry): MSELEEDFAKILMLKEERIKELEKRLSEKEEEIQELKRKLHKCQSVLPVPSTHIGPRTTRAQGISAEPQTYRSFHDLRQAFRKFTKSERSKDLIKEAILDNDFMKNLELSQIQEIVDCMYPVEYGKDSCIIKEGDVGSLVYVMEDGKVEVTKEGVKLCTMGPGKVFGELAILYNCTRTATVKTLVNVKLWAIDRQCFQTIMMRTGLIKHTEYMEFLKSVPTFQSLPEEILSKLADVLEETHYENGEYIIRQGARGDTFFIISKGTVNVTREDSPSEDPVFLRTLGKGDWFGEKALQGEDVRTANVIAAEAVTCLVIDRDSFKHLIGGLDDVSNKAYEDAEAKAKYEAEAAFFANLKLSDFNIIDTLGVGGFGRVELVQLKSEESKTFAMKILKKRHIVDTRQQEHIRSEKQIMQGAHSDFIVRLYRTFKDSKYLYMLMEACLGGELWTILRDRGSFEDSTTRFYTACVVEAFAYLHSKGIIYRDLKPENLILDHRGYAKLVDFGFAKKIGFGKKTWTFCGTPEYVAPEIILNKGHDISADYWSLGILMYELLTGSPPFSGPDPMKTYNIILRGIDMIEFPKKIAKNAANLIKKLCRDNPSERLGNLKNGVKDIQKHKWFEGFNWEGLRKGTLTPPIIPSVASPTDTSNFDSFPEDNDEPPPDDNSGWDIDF

[2] = target: T1, cGMP-dependent protein kinase 1 (Homo sapiens); settings: at 10 µM
[3] = target: T1, cGMP-dependent protein kinase 1 (Homo sapiens); settings: at 1 µM; remark: listed apart in the source
[4] = target: T1, cGMP-dependent protein kinase 1 (Homo sapiens); settings: at 10 µM; remark: listed apart in the source
[5] = target: T2, MAP kinase-activated protein kinase 5 (Homo sapiens) (UniProt Q8IW41); settings: at 1 µM
T2 sequence (whole entry): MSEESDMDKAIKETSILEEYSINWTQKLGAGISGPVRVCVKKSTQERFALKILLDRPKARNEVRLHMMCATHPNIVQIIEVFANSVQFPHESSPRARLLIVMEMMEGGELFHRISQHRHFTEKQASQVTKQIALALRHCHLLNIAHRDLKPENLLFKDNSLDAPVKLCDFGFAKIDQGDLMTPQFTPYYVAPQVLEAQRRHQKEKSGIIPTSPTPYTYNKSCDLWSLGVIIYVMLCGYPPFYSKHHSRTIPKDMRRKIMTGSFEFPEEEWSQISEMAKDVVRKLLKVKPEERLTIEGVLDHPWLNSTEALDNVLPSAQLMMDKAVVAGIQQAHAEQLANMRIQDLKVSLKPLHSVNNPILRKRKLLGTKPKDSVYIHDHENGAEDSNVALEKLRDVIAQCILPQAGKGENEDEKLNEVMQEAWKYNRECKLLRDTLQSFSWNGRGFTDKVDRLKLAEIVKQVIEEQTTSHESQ

[6] = target: T2, MAP kinase-activated protein kinase 5 (Homo sapiens); settings: at 10 µM
[7] = target: Serine/threonine-protein kinase N2 (Homo sapiens) (UniProt Q16513); settings: at 1 µM
[8] = target: Serine/threonine-protein kinase N2 (Homo sapiens) (UniProt Q16513); settings: at 10 µM
[9] = target: Tyrosine-protein kinase FRK (Homo sapiens) (UniProt P42685); settings: at 1 µM
[10] = target: Tyrosine-protein kinase FRK (Homo sapiens) (UniProt P42685); settings: at 10 µM
[11] = target: T3, Phosphorylase b kinase gamma catalytic chain, liver/testis isoform (Homo sapiens) (UniProt P15735); settings: at 1 µM
T3 sequence (whole entry): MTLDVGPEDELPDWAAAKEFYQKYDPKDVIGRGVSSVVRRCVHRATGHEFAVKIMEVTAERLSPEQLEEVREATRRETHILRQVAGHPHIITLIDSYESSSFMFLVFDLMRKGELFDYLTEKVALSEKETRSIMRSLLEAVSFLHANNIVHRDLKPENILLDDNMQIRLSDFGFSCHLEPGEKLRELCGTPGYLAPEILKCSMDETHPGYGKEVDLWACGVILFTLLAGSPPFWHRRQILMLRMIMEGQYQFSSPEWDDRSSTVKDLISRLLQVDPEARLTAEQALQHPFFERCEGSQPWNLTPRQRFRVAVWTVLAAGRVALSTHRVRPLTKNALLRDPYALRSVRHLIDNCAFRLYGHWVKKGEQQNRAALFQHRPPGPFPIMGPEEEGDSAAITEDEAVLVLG

[12] = target: T3, Phosphorylase b kinase gamma catalytic chain, liver/testis isoform (Homo sapiens); settings: at 10 µM
[13] = target: Serine/threonine-protein kinase pim-1 (Homo sapiens) (UniProt P11309); settings: at 1 µM
[14] = target: Serine/threonine-protein kinase pim-1 (Homo sapiens) (UniProt P11309); settings: at 10 µM
[15] = target: Serine/threonine-protein kinase pim-2 (Homo sapiens) (UniProt Q9P1W9); settings: at 1 µM
[16] = target: Serine/threonine-protein kinase pim-2 (Homo sapiens) (UniProt Q9P1W9); settings: at 10 µM
[17] = target: Serine/threonine-protein kinase pim-3 (Homo sapiens) (UniProt Q86V86); settings: at 1 µM
[18] = target: Serine/threonine-protein kinase pim-3 (Homo sapiens) (UniProt Q86V86); settings: at 10 µM
[19] = target: Serine/threonine-protein kinase PLK1 (Homo sapiens) (UniProt P53350); settings: at 1 µM
[20] = target: Serine/threonine-protein kinase PLK1 (Homo sapiens) (UniProt P53350); settings: at 10 µM

Serine/threonine-protein kinase pim-1 (Homo sapiens), sequence (P11309 whole entry, looked up): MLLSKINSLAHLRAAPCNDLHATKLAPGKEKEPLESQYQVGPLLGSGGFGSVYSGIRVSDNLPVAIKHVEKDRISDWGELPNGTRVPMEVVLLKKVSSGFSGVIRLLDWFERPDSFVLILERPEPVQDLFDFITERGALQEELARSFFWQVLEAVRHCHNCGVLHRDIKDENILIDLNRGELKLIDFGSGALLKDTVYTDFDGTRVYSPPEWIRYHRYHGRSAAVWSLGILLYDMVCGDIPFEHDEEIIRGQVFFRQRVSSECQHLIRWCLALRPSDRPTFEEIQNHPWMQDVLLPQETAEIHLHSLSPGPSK
Serine/threonine-protein kinase PLK1 (Homo sapiens), sequence (P53350 whole entry): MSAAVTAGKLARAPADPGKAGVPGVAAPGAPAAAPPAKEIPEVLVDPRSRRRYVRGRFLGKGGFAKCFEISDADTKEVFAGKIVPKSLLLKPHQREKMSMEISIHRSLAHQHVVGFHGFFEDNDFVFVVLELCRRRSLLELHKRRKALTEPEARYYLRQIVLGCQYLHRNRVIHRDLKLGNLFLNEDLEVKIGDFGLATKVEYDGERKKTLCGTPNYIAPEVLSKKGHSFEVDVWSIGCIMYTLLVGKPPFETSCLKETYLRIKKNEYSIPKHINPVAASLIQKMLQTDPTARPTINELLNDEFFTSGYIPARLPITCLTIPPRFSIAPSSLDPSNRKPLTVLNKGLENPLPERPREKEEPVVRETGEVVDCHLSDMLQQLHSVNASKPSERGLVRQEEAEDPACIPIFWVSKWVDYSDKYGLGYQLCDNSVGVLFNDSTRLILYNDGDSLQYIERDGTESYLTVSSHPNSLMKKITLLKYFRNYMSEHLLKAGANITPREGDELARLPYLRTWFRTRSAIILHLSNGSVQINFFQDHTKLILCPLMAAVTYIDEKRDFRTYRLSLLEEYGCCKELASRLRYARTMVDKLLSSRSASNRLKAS
Serine/threonine-protein kinase pim-2 (Homo sapiens), sequence (Q9P1W9 whole entry, looked up): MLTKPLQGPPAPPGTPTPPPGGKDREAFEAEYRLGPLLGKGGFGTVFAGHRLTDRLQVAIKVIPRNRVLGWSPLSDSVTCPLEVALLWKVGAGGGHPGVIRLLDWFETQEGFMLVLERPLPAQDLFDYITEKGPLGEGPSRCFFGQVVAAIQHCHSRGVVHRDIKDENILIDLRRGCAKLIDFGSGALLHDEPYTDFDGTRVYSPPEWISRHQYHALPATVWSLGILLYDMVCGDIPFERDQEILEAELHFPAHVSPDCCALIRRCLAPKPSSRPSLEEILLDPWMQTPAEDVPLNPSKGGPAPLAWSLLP
Tyrosine-protein kinase FRK (Homo sapiens), sequence (P42685 whole entry, canonical isoform): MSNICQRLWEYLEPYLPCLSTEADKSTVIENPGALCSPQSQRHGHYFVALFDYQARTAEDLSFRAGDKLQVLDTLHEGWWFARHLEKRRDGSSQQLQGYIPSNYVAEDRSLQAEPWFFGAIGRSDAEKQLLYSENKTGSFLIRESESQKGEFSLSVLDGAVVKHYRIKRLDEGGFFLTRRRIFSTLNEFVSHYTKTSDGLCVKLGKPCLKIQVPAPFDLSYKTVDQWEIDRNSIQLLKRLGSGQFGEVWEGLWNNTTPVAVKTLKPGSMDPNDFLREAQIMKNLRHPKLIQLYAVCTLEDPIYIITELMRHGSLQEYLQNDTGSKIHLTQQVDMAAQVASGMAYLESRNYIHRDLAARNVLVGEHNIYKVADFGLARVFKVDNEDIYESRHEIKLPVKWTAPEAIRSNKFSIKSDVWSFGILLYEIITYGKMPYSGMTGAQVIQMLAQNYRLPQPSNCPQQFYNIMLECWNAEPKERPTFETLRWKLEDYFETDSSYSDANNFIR
Serine/threonine-protein kinase N2 (Homo sapiens), sequence (Q16513 whole entry, looked up): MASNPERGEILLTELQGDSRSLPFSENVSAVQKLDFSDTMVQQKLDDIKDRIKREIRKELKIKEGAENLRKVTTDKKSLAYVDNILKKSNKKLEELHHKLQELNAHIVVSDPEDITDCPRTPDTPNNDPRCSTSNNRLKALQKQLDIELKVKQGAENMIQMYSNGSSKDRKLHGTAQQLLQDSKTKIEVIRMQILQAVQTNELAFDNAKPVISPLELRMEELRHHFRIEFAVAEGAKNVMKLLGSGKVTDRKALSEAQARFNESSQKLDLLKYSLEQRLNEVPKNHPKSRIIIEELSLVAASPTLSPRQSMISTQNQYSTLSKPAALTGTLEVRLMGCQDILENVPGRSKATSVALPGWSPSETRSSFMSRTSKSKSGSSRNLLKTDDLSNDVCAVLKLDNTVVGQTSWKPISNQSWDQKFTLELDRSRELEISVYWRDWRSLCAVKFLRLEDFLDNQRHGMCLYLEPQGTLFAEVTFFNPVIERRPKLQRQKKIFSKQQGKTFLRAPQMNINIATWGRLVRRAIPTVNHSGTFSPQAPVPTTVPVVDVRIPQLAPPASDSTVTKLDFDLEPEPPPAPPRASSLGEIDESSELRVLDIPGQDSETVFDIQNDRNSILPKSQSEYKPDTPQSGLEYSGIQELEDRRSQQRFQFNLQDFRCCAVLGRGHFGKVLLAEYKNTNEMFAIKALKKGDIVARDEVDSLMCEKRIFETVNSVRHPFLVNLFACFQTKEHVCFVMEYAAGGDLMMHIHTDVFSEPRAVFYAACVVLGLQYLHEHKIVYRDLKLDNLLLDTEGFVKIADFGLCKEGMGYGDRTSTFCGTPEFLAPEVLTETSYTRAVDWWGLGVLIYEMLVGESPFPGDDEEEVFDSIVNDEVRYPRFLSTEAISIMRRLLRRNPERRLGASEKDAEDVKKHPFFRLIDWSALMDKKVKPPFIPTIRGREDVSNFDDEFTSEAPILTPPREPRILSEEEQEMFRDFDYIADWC

Compound	residual activity [1] [%]	residual activity [2] [%]	residual activity [3] [%]	residual activity [4] [%]	residual activity [5] [%]	residual activity [6] [%]	residual activity [7] [%]	residual activity [8] [%]	residual activity [9] [%]	residual activity [10] [%]	residual activity [11] [%]	residual activity [12] [%]	residual activity [13] [%]	residual activity [14] [%]	residual activity [15] [%]	residual activity [16] [%]	residual activity [17] [%]	residual activity [18] [%]	residual activity [19] [%]	residual activity [20] [%]
O=C(O)c1ccc2c3c1cccc3c(=O)n1c3ccccc3nc21	95	97	98	83	81	62	96	86	95	90	95	72	58	23	14	0	15	1	92	94
CCN(CC)C(=O)c1ccc(Nc2nc(OCC3CCCCC3)c3nc[nH]c3n2)cc1	–	–	–	–	–	12	66	12	78	38	–	–	77	56	143	–	–	–	78	66
N#CCCc1ccc2c(c1)-c1[nH]c3ccc([N+](=O)[O-])cc3c1CC(=O)N2	–	–	–	–	68	43	57	28	54	22	–	–	–	69	120	–	–	–	–	–
Ic1cccc(CSc2nnc(-c3ccncc3)o2)c1	105	96	88	49	105	117	83	70	77	78	106	84	104	73	93	86	78	84	72	74
N#Cc1cnc2cnc(NCc3cccnc3)cc2c1Nc1ccc(F)c(Cl)c1	4	9	–	–	78	101	4	3	28	22	3	2	27	18	84	63	97	94	–	–
Cc1cccc(-c2[nH]c(C(C)(C)C)nc2-c2ccc3c(c2)OCO3)n1	–	–	–	–	92	77	–	–	–	92	–	–	–	–	–	–	103	97	80	75
CCN(CC)CCCCN1c2ccccc2Oc2ccc(Cl)cc21	113	110	97	94	96	112	107	124	105	119	112	122	–	–	97	125	92	47	109	76
Cc1cncc2cccc(S(=O)(=O)N3CCCN(C(=O)CN)C[C@H]3C)c12	93	44	74	19	82	98	22	7	87	70	82	49	100	84	–	–	92	86	90	59
N#C/C(=C(\N)Sc1ccc(N)cc1)c1ccccc1C(F)(F)F	97	95	100	33	91	90	68	48	94	95	–	108	79	83	130	133	87	84	85	90
Cc1cc(Nc2nc(-c3ccccc3)nc3ccccc23)n[nH]1	82	39	82	27	–	–	–	58	46	8	–	35	104	57	126	–	–	–	73	40
Cc1ccc(S(=O)(=O)/C=C/C#N)cc1	85	99	107	92	110	111	90	87	70	82	114	111	97	95	111	103	91	102	92	102
COc1ccc(OC)c2c(=S)c3ccccc3[nH]c12	93	109	94	76	96	90	99	88	95	99	119	103	97	52	117	77	88	80	80	91
c1ccc2c(-c3ccncc3)c[nH]c2c1	76	23	54	12	87	90	30	8	88	97	103	86	97	49	97	–	91	86	86	65
Nc1nc(Nc2ccc(S(N)(=O)=O)cc2)nn1C(=S)Nc1c(F)cccc1F	–	–	–	–	32	2	5	2	20	0	86	31	96	77	125	–	95	95	–	–
